An excerpt weighted towards active compounds, which were near 4.1% of everything screened.
IDE cell inh: cellular human IDE inhibition; AID 434962; 320,000 compounds, 0.41% hits; HEK cells, FAbetaB cleavage, fluorescence polarization; inhibition, % at 5.59 µM; P14735;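 active = percent inhibition above the average of all tested compounds plus 3 SD, set per screening campaign, cut at about 16% in these data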;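 note: IDE supplied by intact live HEK cells; FP after avidin binding of uncleaved biotin substrate so inhibition keeps polarization high; 0% = DMSO wells and 100% = 60 µM reference IDE inhibitor Ii1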
PolyA inh: blocks polyadenylation in yeast reporter cells | S. cerevisiae SKY197-pL101 polyadenylation reporter, beta-gal luminescence; efflux-impaired pdr1/pdr3 knockout yeast; score 100 = 6 SD above DMSO | activity score, % at 12 µM | 300,000 compounds, 0.02% hits | AID 1875;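 active = lowest replicate activity score at least 50, where 100 means six control SD above control mean; inconclusive = lowest score under 50 but half or more replicates reach 50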;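 note: yeast exposed to compound for 9 h at 30 °C; higher score means more reporter readthrough which indicates perturbed polyadenylation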
IDE cell activ: IDE (human) activation, cell-based; HEK cells, FAbeta-B cleavage, fluorescence polarization; 0% vehicle, 100% cell-free pure enzyme wells; activation, % at 5.96 µM; AID 493087; P14735; 340,000 compounds, 0.073% hits;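 active = activation above the mean of all tested compounds plus 3 SD, set per screening campaign, cut at about 17% in these data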
PfM18AAP inh: PfM18AAP enzyme inhibition; recombinant PfM18AAP, H-Glu-NHMec fluorogenic cleavage; inhibition, % at 7.35 µM; 290,000 compounds, 1.2% hits;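 active = inhibition above the campaign mean inhibition over all tested compounds plus 3 SD, cut at about 28% in these data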;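 note: 0% = plate median of test compound wells and 100% = 2 mM ZnCl2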
CaV13 FRET inh: Primary screen for inhibitors of IQ motif and Ca2+-dependent inactivation inhibitor domain binding in CACNA1D, Förster resonance energy transfer in living cells, …. HEK cells, CFP/YFP FRET ICDI-IQ, plate reader, 10 min; percent FRET-ratio fall versus neutral wells. AID 743397. inhibition, % at 12.3 µM. 340,000 compounds, 0.098% hits;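 active = mean replicate inhibition of at least 30% and at least 1% of replicates passing that level; inconclusive = only one of the two criteria is met; inactive = neither criterion is met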;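 note: 0% = median of the neutral control wells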
ALR inh: human ALR oxidase inhibition via reduced H2O2; purified ALR, DTT oxidation, H2O2 HRP-luminol luminescence; 290,000 compounds, 3.8% hits; P55789; inhibition, % (test concentration not listed);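 active = mean replicate inhibition above about 79%, with every replicate also reaching it, limit read from the data; inconclusive = only one of the two criteria met; inactive = mean below limit and not every replicate reaching it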
Target sequence (P55789 whole entry, looked up): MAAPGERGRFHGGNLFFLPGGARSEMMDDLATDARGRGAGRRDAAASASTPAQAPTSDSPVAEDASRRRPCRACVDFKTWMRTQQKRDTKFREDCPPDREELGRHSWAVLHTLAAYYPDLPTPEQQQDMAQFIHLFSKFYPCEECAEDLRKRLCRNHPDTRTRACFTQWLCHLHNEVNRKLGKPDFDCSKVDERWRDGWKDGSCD
Starred values were filed as active, the others as inactive; ? = inconclusive; · = no result shown.

SMILES | IDE cell inh | PolyA inh | IDE cell activ | PfM18AAP inh | CaV13 FRET inh | ALR inh
O=C(/C=C/c1ccc(O)c([N+](=O)[O-])c1)c1ccc2ccccc2c1 | -5 | 2 | 4 | 1 | -4 | 0
CCCOc1ccc(OCCSc2nnc(N)s2)cc1 | 5 | 6 | 1 | 2 | · | 38
CC1(c2ccccc2)NC(=O)N(CC(=O)Nc2ccc(S(=O)(=O)Nc3ncccn3)cc2)C1=O (stereo unspecified) | 3 | -20 | 4 | · | -7 | 98*
COc1ccc(NC(=O)CSc2nc3[nH]c(=O)[nH]c(=O)c3s2)cc1OC | 8 | 10 | -2 | 1 | -4 | 99*
CCOC(=O)Cc1csc(NC(=O)c2sc3nc4ccc(C)cc4cc3c2N)n1 | -2 | 7 | -4 | 5 | -4 | 99*
CCOc1ccc2nc(NC(=O)CSc3nc(-c4ccccc4)c(C#N)c(=O)[nH]3)sc2c1 | · | 11 | -7 | 2 | -6 | ·
O=C1[C@@H]2Cc3c([nH]c4ccccc34)C(c3ccc(Cl)cc3)N2C(=O)CN1CCO (stereo partly specified) | 8 | 0 | 1 | 3 | -3 | 99*
Cc1c(Cl)cccc1NS(=O)(=O)c1ccccc1 | · | · | 6 | · | -17 | ·
Cc1cccc(C)c1NC(=O)CSc1nc2[nH]c(=O)cc(O)c2s1 | -2 | · | 4 | · | -3 | 0
COc1ccc(NC(=O)c2cccnc2)cc1 | -2 | -3 | 6 | 2 | -5 | -13
CCOc1ccc(-c2nc(CSCC(=O)NCC3CCCO3)c(C)o2)cc1 (stereo unspecified) | 7 | 12 | -3 | -2 | -3 | 99*
Cc1ccc(NC2CCCN(C(=O)CCc3scnc3C)C2)cc1C (stereo unspecified) | 9 | 3 | -1 | 11 | -1 | 99*
C/C(N)=C(/C#N)C(=O)COC(=O)CNS(=O)(=O)c1ccc(F)c(F)c1F | 6 | 5 | 5 | 9 | -3 | -20
O=C(Nc1ccc(Br)cc1)c1cc([N+](=O)[O-])cc([N+](=O)[O-])c1 | -3 | -23 | 5 | -11 | -2 | -11
COC(=O)[C@]12C[C@H](CC(=O)N3CCCC3)C(=O)N(CCC3=CCCCC3)C1=C[C@H](C(C)(C)C)O[C@@H]2C | · | · | · | · | -10 | ·
COC(=O)c1c(SCC(=O)Nc2ccc(C)cc2)nc(=O)[nH]c1C | -8 | 8 | 3 | 7 | -4 | 53
Cc1ccc(-c2noc(-c3ccno3)n2)cc1 | 5 | 1 | 2 | -2 | 9 | 6
Cc1oc(-c2ccc(Cl)cc2)nc1CS(=O)CC(=O)NCc1ccccn1 (stereo unspecified) | 3 | 3 | -5 | -1 | -3 | 99*
C[C@@H](c1ccccc1)N1C[C@H](COCc2ccccc2)Oc2cc(N3CC[C@H](N(C)C)C3)ccc2S1(=O)=O | · | · | · | · | -11 | ·
COc1cc([C@H]2OC[C@H]3[C@@H]2CO[C@H]3c2ccc(O)c(OC)c2)ccc1O | 1 | · | 1 | · | -6 | 98*
CCOC(=O)c1c(SCC(=O)Nc2nc(C)cs2)nc(=O)[nH]c1C | -8 | -7 | -1 | -8 | -16 | 99*
COc1ccc(C2=CC3=C(Br)C(=O)C(C)(O)C(=O)C3=CO2)cc1 (stereo unspecified) | 3 | 15 | -1 | · | · | 90*
O=c1c(Cl)c(Cl)cnn1Cc1ccccc1Cl | -2 | -13 | · | 5 | -3 | 95*
CC(C(=O)N1CCc2ccccc21)N1CCN(S(=O)(=O)c2ccc3c(c2)OCCCO3)CC1 (stereo unspecified) | · | · | 4 | · | -6 | ·
CC(C)Nc1nc(NC(C)C)nc(Oc2ccc(/C=N/O)cc2)n1 | 6 | -5 | 6 | -9 | -4 | ·
SMILES | IDE cell inh | PolyA inh | IDE cell activ | PfM18AAP inh | CaV13 FRET inh | ALR inh
O=C1C(=O)N(c2nccs2)C(c2ccccc2)/C1=C(\O)c1ccc2c(c1)OCCO2 (stereo unspecified) | -3 | 5 | 2 | 4 | · | 0
CCCNC(=O)C1(C)CCN(Cc2cc(C(F)(F)F)ccc2Cl)C1 (stereo unspecified) | · | · | · | · | -9 | ·
COC(=O)c1ccc2nc(C)cc(Nc3ccc(N(C)C)cc3)c2c1 | 2 | 24 | 5 | -15 | -7 | 99*
C/C(C/C(C)=C1/SC(=S)NC1=O)=C1\SC(=S)NC1=O | · | · | -9 | 29* | -5 | ·
COc1ccc(-c2cnn(-c3ccccc3)c2N)cc1OC | -2 | -4 | 6 | -7 | -4 | 90*
Cc1ccc(S(=O)(=O)N(C)/C(=N/S(=O)(=O)c2ccccc2)c2ccccc2)cc1 | -2 | -9 | 4 | -5 | -7 | 99*
Cc1ccccc1[C@]1(C)ON(c2ccccc2C(F)(F)F)C1=O | 0 | · | · | · | · | 3
O=C(CSc1nccc(=O)[nH]1)Nc1ccc(Br)c(Cl)c1 | 1 | 19 | 0 | -4 | -2 | 98*
COCC(C)NC(=O)NC(=O)c1ccc(Cl)cc1 (stereo unspecified) | 1 | -4 | 2 | -4 | · | -6
C[C@H](CO)N1C[C@H](C)[C@@H](CN(C)C(=O)Nc2ccc3c(c2)OCO3)Oc2c(NC(=O)Cc3ccccc3)cccc2C1=O | -4 | · | 2 | · | -5 | ·
C[C@H]1CCCCO[C@H](CN(C)CC2CCCCC2)[C@@H](C)CN([C@@H](C)CO)C(=O)c2cc(NS(=O)(=O)c3ccccc3)ccc2O1 | · | · | · | · | -2 | ·
Cc1cc(Oc2ccc(=O)n(C)n2)nc(=S)[nH]1 | -1 | 41 | · | 28* | · | 47
COc1cccc(NC(=S)NNC(=O)c2c([N+](=O)[O-])c(C)nn2C)c1 | 0 | 15 | 7 | 6 | -9 | ·
CCOC(=O)Cc1csc(N/N=C\c2ccc(N(C)C)cc2)n1 | -1 | -13 | 0 | 38* | -20 | -4
C/C(CCC1CC(C)OC1=O)=N/Nc1nc(-c2ccccc2)cs1 (stereo unspecified) | -3 | 1 | 4 | 15 | -7 | 98*
O=C(CCCSc1nc2ccccc2s1)Nc1nccs1 | -2 | -8 | 1 | 3 | -5 | ·
CC1=NNC(=O)c2ccccc2O1 | 1 | 4 | 2 | -6 | 3 | -7
O=C(Nc1ccc(Nc2ccccc2)cc1)C(Cl)Cl | 0 | 2 | -1 | 10 | -6 | 92*
Cc1cc(-n2c(C)cc(C(=O)CSc3ncnc4ccccc34)c2C)no1 | 6 | -11 | 2 | 4 | -4 | 98*
Cc1ccc(NC2CCCN(C(=O)c3ccoc3)C2)cc1C (stereo unspecified) | 3 | 15 | 7 | 12 | -2 | 99*
